{"source": "PubChem BioAssay AID588832", "about": "(Broad Institute, 2011)", "note": "Fewer than 10 of roughly 8,000 compounds were called active. The list is a sample of the results. A number with no mark means an inactive call. How the calls were made is not given here.", "data": [{"system": "hedgehog, isoform A (Drosophila melanogaster)", "assay": "Hh protein inhibition, biochemical readout – plate reader, single concentration, primary screen (AID 588832);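 further: 0% = neutral control wells and 100% = positive control wells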", "conditions": "Biochemical plate reader assay, at 30.3 µM, stronger effect = higher value", "values": [{"smiles": "O=C(c1cnn(-c2ccccc2)c1-n1cccc1)N1CCN(C2CCCCC2)CC1", "inhibition": "9.55%"}, {"smiles": "COc1cc2c(cc1OC)CN(C(=O)c1ccc3[nH]c(C)c(C)c3c1)CC2", "inhibition": "8.74%"}, {"smiles": "COc1ccc(-n2c(Cc3cccn3C)nnc2SCC(=O)Nc2ccccc2OC)cc1", "inhibition": "5%"}, {"smiles": "CCOC(=O)Cn1c(=O)n(Cc2ccco2)c(=O)c2ccc(C(=O)NC3CCCC3)cc21", "inhibition": "-13%"}, {"smiles": "Cc1ccc(NC(=O)C2CCCN(S(=O)(=O)c3ccc4[nH]c(=O)ccc4c3)C2)cc1C", "note": "(stereo not given)", "inhibition": "0%"}, {"smiles": "CCOC(=O)c1ccc(NC(=O)COc2cc(=O)n(CC)c3ccccc23)cc1", "inhibition": "4.17%"}, {"smiles": "CCOc1ccc(C2CC(c3cccc(OC)c3)n3nc(N)nc3N2)cc1", "note": "(stereo not given)", "inhibition": "15%"}, {"smiles": "CCCCC(NC(C)=O)c1nc2ccccc2[nH]1", "note": "(stereo not given)", "inhibition": "5.42%"}, {"smiles": "COc1ccccc1NC(=O)NCCCN1CCN(c2cccc(Cl)c2)CC1", "inhibition": "-5.49%"}, {"smiles": "O=C(COC(=O)C1CC(=O)N(C2CCCCC2)C1)c1ccc(F)cc1", "note": "(stereo not given)", "inhibition": "15%"}, {"smiles": "Cn1c(=O)c2c(SC3CCCC3)nc(C3CC3)nc2n(C)c1=O", "inhibition": "9.74%"}, {"smiles": "COc1c(O)c(O)c2oc(-c3ccccc3)cc(=O)c2c1OC", "inhibition": "6.79%"}, {"smiles": "COc1c2c(c(C)c3c1C(=O)OC3)O[C@@]1(C)CC[C@@]3(O)C(C)(C)OC(=O)CC[C@]3(C)[C@H]1C2", "inhibition": "-1.82%"}, {"smiles": "CCOC(=O)N1CCN(c2cc(=O)n(-c3ccc(Br)cc3)c(=O)[nH]2)CC1", "inhibition": "6.78%"}, {"smiles": "COc1ccc(N2CCN(C(=O)c3ccc(CS(=O)(=O)c4ccccc4C)o3)CC2)cc1", "inhibition": "7.34%"}, {"smiles": "CC1(C)Cc2c(C#N)c(NC3CCCCC3)nc(-c3ccco3)c2CO1", "inhibition": "3.64%"}, {"smiles": "Clc1ccccc1C1CC(c2ccccc2)Nc2ncnn21", "note": "(stereo not given)", "inhibition": "8.33%"}, {"smiles": "Cc1cnc(NC(=O)CSc2nnc(COc3c(C)cccc3C)o2)s1", "inhibition": "10%"}, {"smiles": "Nc1nonc1-n1nnc(C(=O)N/N=C/c2ccc(O)cc2)c1CN1CCCCCC1", "inhibition": "-1.79%"}, {"smiles": "O=C(Cn1cnc2c(nnn2Cc2ccccc2)c1=O)NCc1ccco1", "inhibition": "2.73%"}, {"smiles": "CC1CCN(Cc2ccc(NC(=O)C3CCN(c4nnc(-n5cccc5)s4)CC3)cc2)CC1", "inhibition": "1.99%"}, {"smiles": "Cc1ccc(C)c(N2CCN(C(=O)c3cc(S(=O)(=O)N4CCOCC4)cn3C)CC2)c1", "inhibition": "8.45%"}, {"smiles": "COc1ccc(Cl)cc1N1C(=O)C2CCCN2C1c1ccc(F)c(F)c1", "note": "(stereo not given)", "inhibition": "14.9%"}, {"smiles": "CC1CCCN(S(=O)(=O)c2ccc3c(c2)C(C)(C)C(=O)N3C)C1", "note": "(stereo not given)", "inhibition": "20%"}, {"smiles": "Cc1ccc(-c2nc3cccnc3s2)cc1NS(=O)(=O)c1ccc2c(c1)CCCC2", "inhibition": "6.78%"}, {"smiles": "COc1ccc(-c2cc(=O)oc3c(C)c(OC(C)C(=O)NCc4ccccn4)ccc23)cc1", "note": "(stereo not given)", "inhibition": "4.89%"}, {"smiles": "COc1ccccc1CNC(=O)[C@H](Cc1c[nH]c2ccccc12)NC(=O)[C@@H]1Cc2ccccc2CN1", "inhibition": "3.6%"}, {"smiles": "CCC(NS(=O)(=O)c1ccc(C)cc1)C(=O)N1CCN(c2ccccn2)CC1", "note": "(stereo not given)", "inhibition": "20.8%"}, {"smiles": "CC(C)OC(=O)c1nnc(Cc2ccc(Cl)cc2)o1", "inhibition": "20%"}, {"smiles": "Cn1c(=O)c2c(SCc3ccccn3)nc(CC(C)(C)C)nc2n(C)c1=O", "inhibition": "4.58%"}, {"smiles": "COc1ccc(-c2cn3c(C)c(C(=O)Nc4ccncc4)sc3n2)cc1", "inhibition": "9.74%"}, {"smiles": "CCCc1cc(=O)oc2cc(OC(C)C(=O)NCC3CCC(C(=O)O)CC3)c(Cl)cc12", "note": "(stereo not given)", "inhibition": "7.18%"}, {"smiles": "O=c1ccc2cc(S(=O)(=O)N3CCN(c4ccccc4F)CC3)ccc2[nH]1", "inhibition": "-3.85%"}, {"smiles": "CC(NC(=O)c1ccc(NC2=NC3CS(=O)(=O)CC3S2)cc1)c1ccccc1", "note": "(stereo not given)", "inhibition": "5.06%"}, {"smiles": "COc1ccc(NC(=O)c2cc(CC(C)C)on2)cc1OC", "inhibition": "8.45%"}, {"smiles": "COc1ccc2c(c1OC)C(=O)N1C2SC[C@H]1C(=O)NC1CCCCC1", "note": "(stereo not given in full)", "inhibition": "4.89%"}, {"smiles": "CC1C(=O)Nc2ccc(S(=O)(=O)N3CCN(c4cccc(Cl)c4)CC3)cc2NC1=O", "note": "(stereo not given)", "inhibition": "7.02%"}, {"smiles": "COC(=O)C1=C(C)n2cnnc2NC1c1ccc(Cl)cc1", "note": "(stereo not given)", "inhibition": "15%"}, {"smiles": "COc1ccc(-c2nc(C(=O)NCCCN3CCOCC3)cc3c2[nH]c2ccccc23)cc1OC", "inhibition": "1.72%"}, {"smiles": "COCCn1c(SCC(=O)N2CCCc3ccccc32)nc2c(c1=O)SC(C)C2", "note": "(stereo not given)", "inhibition": "5.36%"}, {"smiles": "CCOc1ccc(NC(=O)CSc2nc3ccccc3nc2N2CCOCC2)cc1", "inhibition": "7.08%"}, {"smiles": "COc1cc(OC)cc(C(=O)OCn2nnc3ccccc3c2=O)c1", "inhibition": "0%"}, {"smiles": "C[C@H](NC(=O)[C@H]1N2C(=O)c3ccccc3C2SC1(C)C)C(=O)N1CCC[C@H]1CO", "note": "(stereo not given in full)", "inhibition": "1.72%"}, {"smiles": "CCCCCCc1cc2cc(/C(N)=N/NC(=O)c3ccncc3)c(=O)oc2cc1O", "inhibition": "10.7%"}, {"smiles": "C=C1CCCC2OC(CC3=CC4/C(C)=C/CC(C)CC(/C=C(\\C)C(O)C5CC(O)C(O)C(CCC(O)/C=C/C(C)=C/CCC6=NCCC(C3)C64C)O5)OC(=O)CC3OC(C(O)C1)C(O)C3O)CC(O)C2O", "note": "(stereo not given)", "inhibition": "5.17%"}, {"smiles": "Cc1cccc(N2CCN(C(=O)CCC(=O)N3CC(C)Oc4ccc(C)cc43)CC2C)c1", "note": "(stereo not given)", "inhibition": "5.06%"}, {"smiles": "CC(=O)c1ccc(NC(=O)CCS(=O)(=O)c2ccc3c(c2)n(C)c(=O)c(=O)n3C)cc1", "inhibition": "1.81%"}, {"smiles": "COc1ccc(C(=O)NCc2ccc3c(c2)cc(C)n3C)cc1", "inhibition": "5.23%"}, {"smiles": "Cc1ccccc1C(=O)Nc1nnc(S(=O)(=O)N2CCCCC2)s1", "inhibition": "3.67%"}, {"smiles": "O=C(NCc1ccco1)C(=O)NCC1OCCN1S(=O)(=O)c1ccccc1", "note": "(stereo not given)", "inhibition": "7.69%"}, {"smiles": "COC(=O)C1=C(C)Nc2ccc(C)cc2S1", "inhibition": "0%"}, {"smiles": "O=C(Cc1cc(=O)[nH]c(=O)[nH]1)NCCN1CCOCC1", "inhibition": "9.62%"}, {"smiles": "Cc1cc(C)n2c(SCC(=O)Nc3ccccc3)nnc2n1", "inhibition": "-12.9%"}, {"smiles": "Cn1cccc1Cc1nnc(SCC(=O)Nc2ccccc2F)n1-c1ccc(F)cc1", "inhibition": "8.33%"}, {"smiles": "COc1ccc(Nc2nc(N)nc(CN3CCc4ccccc4C3)n2)cc1", "inhibition": "5%"}, {"smiles": "CC(C)(C)C(=O)NCCc1nc2ccccc2n1CC(=O)c1ccc(Cl)cc1", "inhibition": "0%"}, {"smiles": "Cc1c(S(=O)(=O)Nc2cc(Cl)ccc2Cl)c(=O)n(C)c(=O)n1C", "inhibition": "5.23%"}, {"smiles": "Cc1cc2ccccc2n1CCNC(=O)C(C)C", "inhibition": "5.17%"}, {"smiles": "CCCNC(=O)CS(=O)(=O)Cc1nc(-c2ccccc2C)oc1C", "inhibition": "24.1%"}, {"smiles": "COc1ccc(CNC(=O)COc2cc3c(c4oc(=O)cc(C)c24)CCC(C)(C)O3)cc1OC", "inhibition": "5.12%"}, {"smiles": "Cc1ccc2c(c1)N(C(=O)CCC(=O)NCCCN1CCOCC1)CC(C)O2", "note": "(stereo not given)", "inhibition": "7.08%"}, {"smiles": "CC(=O)Oc1cc(O)c2c(=O)c(OC(C)=O)c(-c3ccc(OC(C)=O)c(OC(C)=O)c3)oc2c1", "inhibition": "19.3%"}, {"smiles": "O=C(CCC(=O)N1CCOc2ccccc21)N1CCOCC1", "inhibition": "9.62%"}, {"smiles": "C[C@@H]1Cc2c(O)c(O)cc(O)c2C(=O)O1", "inhibition": "4.89%"}, {"smiles": "Cc1nc2sc(C(c3ccccc3)N3CCN(C)CC3)c(O)n2n1", "note": "(stereo not given)", "inhibition": "14.5%"}, {"smiles": "CCCCNC(=S)NCc1ccc2[nH]c(C)cc2c1", "inhibition": "-0.909%"}, {"smiles": "O=C(O)c1cccc(N2C(=O)C3CC=C(Cl)CC3C2=O)c1", "note": "(stereo not given)", "inhibition": "14.9%"}, {"smiles": "O=C(Nc1ccc(F)cc1F)C1CCN(c2ncnc3c2sc2cccc(F)c23)CC1", "inhibition": "7.02%"}, {"smiles": "C=CC[C@]12C[C@@H](OC)C(=O)C=C1O[C@@H](c1ccc(OC)c(OC)c1)[C@H]2C", "inhibition": "8.62%"}, {"smiles": "Cn1cccc1Cc1nnc(SCC(=O)Nc2ccc(F)cc2)n1CCc1ccccc1", "inhibition": "17.4%"}, {"smiles": "CCOc1ccc(NC(c2ccccn2)c2oc(CO)cc(=O)c2O)cc1", "note": "(stereo not given)", "inhibition": "1.85%"}, {"smiles": "Cc1ccc(S(=O)(=O)Nc2ccccc2C(=O)Nc2sccc2C(=O)NN(C)C)cc1", "inhibition": "7.69%"}, {"smiles": "O=C(Nc1ccccc1)N1CCC(n2c(=O)[nH]c3ccccc32)CC1", "inhibition": "11.9%"}, {"smiles": "O=C1C=C(O)c2cccc(O)c2C1=O", "inhibition": "9.84%"}, {"smiles": "Cn1c(Cn2c(=O)sc3ccccc32)nnc1SCC(=O)Nc1cccc(Cl)c1", "inhibition": "11.1%"}, {"smiles": "CC(=O)c1ccc(NC(=O)C2CCCN2S(=O)(=O)c2ccc(C)cc2)cc1", "note": "(stereo not given)", "inhibition": "15.4%"}, {"smiles": "Cc1cc(NC(=O)c2noc3c2CCc2ccccc2-3)n(-c2ccccc2)n1", "inhibition": "3.64%"}, {"smiles": "Cc1ccc(Cl)cc1N1CCN(C(=O)C2CCN(c3nnc(-n4cccc4)s3)CC2)CC1", "inhibition": "15.4%"}, {"smiles": "Cc1ccc(C(=O)NCCSc2c(C)[nH]c3ccccc23)cc1[N+](=O)[O-]", "inhibition": "3.51%"}, {"smiles": "Cc1ccc(CNC(=O)[C@@H](NC(=O)C2CCN(C(=O)[C@@H]3CCCN3)CC2)C(C)C)cc1", "inhibition": "8.17%"}, {"smiles": "Cc1cc(Nc2cccc(F)c2)n2nc(C)nc2n1", "inhibition": "-2.57%"}, {"smiles": "CC1(C2CCC3(C)OC3C2)CO1", "note": "(stereo not given)", "inhibition": "7.18%"}, {"smiles": "O=C1C=C(O)c2c(O)cc(O)c(O)c2C1=O", "inhibition": "93.1% (active)"}, {"smiles": "CCCn1c(CN2CCCCC2C)nc2c1c(=O)n(C)c(=O)n2C", "note": "(stereo not given)", "inhibition": "3.57%"}, {"smiles": "NC(=O)c1c(NC(=O)c2c(F)cccc2F)sc2c1CCN(Cc1ccccc1)C2", "inhibition": "0%"}]}]}
